Source: the supplement of paper PMC7801607

These compounds were tested on Plasmodium berghei ANKA liver stage in HepG2-A16-CD81 (assay: % inhibition of liver stage parasite viability (luciferase); higher = more inhibition). Settings: 5 µM; 48 h.
Procedure: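 Single-concentration screen of the MMV Pandemic Response Box. P. falciparum NF54 asexual blood stages: pLDH assay, 72 h at 37 °C, 2 and 20 µM, n=2. Stage IV/V gametocytes (NF54): luciferase reporter (NF54-Pfs16-GFP-Luc, 48 h), ATP bioluminescence (24 h) and PrestoBlue (48 h) at 1 and 5 µM, n=1. P. berghei liver stage (luciferase in HepG2-A16-CD81, 48 h post infection) at 5 µM, n=4. All normalised to DMSO and kill controls as % inhibition.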
In the case of O=C(NC12CC3CC(CC(C3)C1)C2)c1cc2ccccc2[nH]1, the “% inhibition of liver stage parasite viability” value (from here on “% inhibition”) is reported as 11.7%.
With C[N+]1(C)CCCC(OC(=O)C(O)(c2ccccc2)c2ccccc2)C1 (stereo not drawn) the “% inhibition” value was 34%.
COc1cc(C(C)(C)CCCC(C)C)cc(OC)c1OC was tested, and the “% inhibition” value was 21%.
In the case of CCCCc1ccc(C(=O)O)nc1, the “% inhibition” value is reported as 19.3%.
For Nc1c(C(=O)NCc2ccco2)c2nc3ccccc3nc2n1CCN1CCCCC1, the “% inhibition” value was 28.4%.
In the case of NC1(C(=O)O)CCP(=O)(O)CC1 (stereo not drawn), the “% inhibition” value is reported as 19.9%.
C[C@@]1(O)[C@H](O)[C@@H](CO)O[C@H]1n1ccc2c(N)ncnc21 was tested, and the “% inhibition” value was 12.7%.
In the case of CN1C(=O)C(c2ccccc2)C(=O)N(c2ccccc2)c2cc(C(F)(F)F)ccc21 (stereo not drawn), the “% inhibition” value is reported as 7.89%.
COC(=O)Nc1nc2ccccc2[nH]1 was tested, and the “% inhibition” value was 30.8%.
In the case of CCN1CCN(Cc2nc3ccc([N+](=O)[O-])cc3c(=O)n2-c2ccccc2F)CC1, the “% inhibition” value is reported as 14.3%.
For CC(C)Oc1cccc(NC(=O)c2ccccc2C(F)(F)F)c1, the “% inhibition” value was 23.7%.
With C[C@H]1CC[C@]2(NC1)O[C@H]1C[C@H]3[C@@H]4CC[C@H]5C[C@@H](O)CC[C@]5(C)[C@H]4CC[C@]3(C)[C@H]1[C@@H]2C the “% inhibition” value was 32%.
In the case of COc1ccccc1CN[C@H]1C2CCN(CC2)[C@H]1C(c1ccccc1)c1ccccc1, the “% inhibition” value is reported as 17.8%.
